Measurements published in the supplement of paper PMC7156485.
“And” between values parts separate entries of the source, which are not always exact repeats. Equal values may be shown once.

Tested on: HCC1569
Assay: H1.0 immunofluorescence intensity relative to DMSO (% of DMSO); higher = stronger H1.0 induction, active = 140 or more
Settings: concentration: 10 µM; 24 h
Summary of the method: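 Using 384-well plates with 800 cells per well in RPMI plus 10% FBS, HCC1569 and TDF cells were exposed to compounds at 10 µM, in triplicate, for 24 h at 37 °C. Imaging of six fields per well at ×10 followed H1.0 and DAPI staining. The reported quantity, H1.0 nuclear intensity or cell number, is a median of replicates given as percent of the plate control, and HCC1569 values were smoothed for positional effects.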
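Further: TDF is a line of transformed human dermal fibroblasts of mesenchymal origin.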

H1.0 immunofluorescence intensity, active:
COc1ccc(-c2cc(C(O)C3CCCCN3)c3ccccc3n2)cc1.Cl.Cl (centres undefined) 157
Oc1cccc(-c2nc(N3CCOCC3)c3oc4ncccc4c3n2)c1 205

H1.0 immunofluorescence intensity, inactive:
NC(=O)c1cnccn1 [Pyrazinecarboxamide] 110
O=S(=O)(NCc1ccccn1)c1ccc(Br)c2ccccc12 [4-bromo-N-(2-pyridinylmethyl)-1-naphthalenesulfonamide] 107
COc1cc(OC)cc(-c2cc3cnc(N)nc3nc2NC(=O)NC(C)(C)C)c1 139
Br.C=CCN1CCc2c(cc(O)c(O)c2Br)C(c2ccccc2)C1 (stereo not drawn) [R(+)-6-Bromo-APB hydrobromide] 99.2
Nc1nc(OCc2cc(Br)cs2)c2[nH]cnc2n1 [6-[(4-bromo-2-thienyl)methoxy]-1H-purin-2-amine] 113
COC1C(OC(N)=O)C(O)C(Oc2ccc3c(O)c(NC(=O)c4ccc(O)c(CC=C(C)C)c4)c(=O)oc3c2C)OC1(C)C.[Na+] (centres undefined) [Novobiocin.Na] 103
CNC1C(OC2OC(CO)C(N)C(O)C2O)OC2CC(N)C(OC3C(N)CC(N)C(O)C3O)OC2C1O (centres undefined) [Apramycin] 117
CCc1nn(CCCN2CCN(c3cccc(Cl)c3)CC2)c(=O)n1CCOc1ccccc1 [Nefazodone] 110
COc1cc(NS(=O)(=O)c2ccc(N)cc2)nc(OC)n1 [Sulfadimethoxine] 92.3
O=C(Nc1cc(Cl)cc2c1[nH]c1cnccc12)c1cccnc1 [IKK Inhibitor X] 106
O=C(O)COc1ccc(C(=O)c2cccs2)c(Cl)c1Cl [[2,3-dichloro-4-(2-thienylcarbonyl)phenoxy]acetic acid] 109
Cl.O.O.c1ccc2c(c1)CN1CCCC1=N2 [Desoxypeganine] 86.8
Cc1ccc(C(=O)c2cc(O)c(O)c([N+](=O)[O-])c2)cc1 [Tolcapone] 112
CC1=C(C)C(=O)C(CCCCC#CCCCC#CCO)=C(C)C1=O 103
COc1ccc(CCNCC(O)c2ccc(O)cc2)cc1OC (stereo not drawn) [R(-)-Denopamine] 105
C=C(C)C1CC=C(C(=O)O)CC1 (single isomer, unassigned; (-)) [(-)-Perillic acid] 99.9
COc1ccc(-c2ccc(N)[n+](CCCC(=O)O)n2)cc1.[Br-] 103
CC(C)C(CO)Nc1nc(Nc2ccc(C(=O)O)c(Cl)c2)c2ncn(C(C)C)c2n1 (centres undefined) [Purvalanol B] 98.7
CCC1(O)CC2CN(CCc3c([nH]c4ccccc34)C(C(=O)OC)(c3cc4c(cc3OC)N(C)C3C(O)(C(=O)OC)C(OC(C)=O)C5(CC)C=CCN6CCC43C65)C2)C1.O=S(=O)(O)O (centres undefined) [Vinblastine sulfate] 131
CC1CC=CC=CC=CC=CC(OC2OC(C)C(O)C(N)C2O)CC2OC(O)(CC(O)CC3OC3C=CC(=O)O1)CC(O)C2C(=O)O (centres undefined) [Pimaricin] 88.8
COc1ccc2c(c1OC)C(=O)OC2C1c2c(cc3c(c2OC)OCO3)CCN1C.Cl (centres undefined) [Noscapine hydrchloride] 96.5
Cn1cnc([N+](=O)[O-])c1Sc1ncnc2nc[nH]c12 [Azathioprine] 97.6
COc1c(OCCCCN2CCN(C)CC2)cc(O)c2c(=O)cc(-c3ccccc3)oc12 119
O=C1NC(=O)C(c2cn(CCCn3ccnc3)c3ccccc23)=C1Nc1ccccc1 [PKCb Inhibitor] 104
CCCCCCCCC=CCCCCCCCC(=O)NCCO [N-Oleoylethanolamine] 115
Cc1cc(N)c2ccccc2[n+]1CCCCCCCCCC[n+]1c(C)cc(N)c2ccccc21.[Cl-].[Cl-] [Dequalinium dichloride] 123
CCCCCC(O)c1cccc(OCc2ccc3ccccc3n2)c1 (centres undefined) 110 and 101
